Several values for one entry are separate records, joined by “and”; a condition that tells them apart may be missing. Equal entries are not always repeated. Records with an inconclusive call do not appear. Activity calls are given as the source filed them. Unless noted, the call rests on the fitted dose curve; in most records, active means well fitted curve in the direction sought with a large enough effect; inconclusive means small, poorly fitted or top-dose-only effect, or another doubt; inactive means no such curve, though single readings can be large; an effect the other way counts as inactive or inconclusive.
What was measured:
[1] = target: Estrogen receptor (Homo sapiens) (UniProt P03372); assay: qHTS assay for small molecule antagonists of estrogen receptor alpha signaling (AID 588513; active means well fitted curve in the direction sought with a large enough effect in the signal ratio, with a control signal flat, not every such curve was filed as active; the % refers to the signal ratio; further: potency means the concentration at half of the fitted maximal effect)
Chain of Estrogen receptor (Homo sapiens) (P03372 whole entry, looked up): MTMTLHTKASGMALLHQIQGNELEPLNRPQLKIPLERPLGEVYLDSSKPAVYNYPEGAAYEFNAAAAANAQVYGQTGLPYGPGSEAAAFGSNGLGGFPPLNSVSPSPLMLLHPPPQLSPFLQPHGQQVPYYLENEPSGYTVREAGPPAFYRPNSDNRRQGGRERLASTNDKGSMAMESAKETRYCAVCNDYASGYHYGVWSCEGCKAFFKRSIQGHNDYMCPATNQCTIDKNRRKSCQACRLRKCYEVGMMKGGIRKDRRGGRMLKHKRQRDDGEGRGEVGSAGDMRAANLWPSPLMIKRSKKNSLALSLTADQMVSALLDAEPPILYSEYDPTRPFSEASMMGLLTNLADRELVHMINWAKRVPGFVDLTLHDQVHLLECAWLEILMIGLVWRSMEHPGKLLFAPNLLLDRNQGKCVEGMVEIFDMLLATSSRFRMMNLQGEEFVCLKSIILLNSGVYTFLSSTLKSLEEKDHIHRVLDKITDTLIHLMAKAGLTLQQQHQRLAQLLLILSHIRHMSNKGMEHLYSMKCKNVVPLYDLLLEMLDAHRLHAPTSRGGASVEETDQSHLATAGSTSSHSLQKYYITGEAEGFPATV
Method in brief: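 Fluorescence from CCF4 substrate after 2 h at room temperature gave reporter activity; cells had been exposed to compound and 0.5nM 17-beta-estradiol for 18 h at 37 C. Hill-equation fitting yielded IC50 and maximal response.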

[2] = target: Estrogen receptor (Homo sapiens) (UniProt P03372); assay: qHTS assay for small molecule agonists of estrogen receptor alpha signaling (AID 588514; calls by dose curve;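 further: 0% = vehicle only and 100% = reference agonist; nearly all actives have a fitted effect of over 70% in size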)
Method in brief: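 Read-out: CCF4 fluorescence from a beta-lactamase reporter in ER-alpha-UAS-bla HEK 293 cells after 18 hrs of compound exposure at 37 C. Normalized to 20 nM 17-beta-estradiol (100%) and DMSO (0%).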

[3] = target: Peroxisome proliferator-activated receptor delta (Homo sapiens) (UniProt Q03181); assay: qHTS assay for small molecule agonists of peroxisome proliferator-activated receptor delta signaling (AID 588534; calls by dose curve;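 further: 0% = DMSO basal wells and 100% = positive control agonist at 10 µM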)
Chain of Peroxisome proliferator-activated receptor delta (Homo sapiens) (Q03181 whole entry, looked up): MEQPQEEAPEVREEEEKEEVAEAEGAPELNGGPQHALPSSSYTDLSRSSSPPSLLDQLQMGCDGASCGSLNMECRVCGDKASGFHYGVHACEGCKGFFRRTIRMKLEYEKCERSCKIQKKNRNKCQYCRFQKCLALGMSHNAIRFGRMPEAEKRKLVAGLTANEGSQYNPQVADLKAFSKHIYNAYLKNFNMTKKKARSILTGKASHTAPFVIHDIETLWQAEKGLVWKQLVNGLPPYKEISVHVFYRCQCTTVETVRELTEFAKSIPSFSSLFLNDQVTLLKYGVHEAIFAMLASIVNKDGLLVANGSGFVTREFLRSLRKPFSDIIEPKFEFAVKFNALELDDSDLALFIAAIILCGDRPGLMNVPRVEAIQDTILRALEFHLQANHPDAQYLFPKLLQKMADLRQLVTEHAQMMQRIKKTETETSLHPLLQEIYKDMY
Method in brief: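 Titration series tested in agonist mode on beta-lactamase reporter cells; 18 hrs at 37 C after a 5 hr pre-incubation. Readout: CCF4 fluorescence, 2 hrs RT. Hill equation gives EC50 and maximal response.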

[4] = qHTS assay for small molecule antagonists of peroxisome proliferator-activated receptor delta signaling (AID 588535); settings: HEK293T PPARd-UAS-bla, beta-lactamase FRET ratio, 18 h; 460 nm channel;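 further: cells co-treated with a PPAR-delta agonist as stimulator during compound exposure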
Method in brief: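 Compounds tested in titration on PPAR-delta-UAS-bla HEK293T cells grown in charcoal/dextran-stripped serum (2%); beta-lactamase activity read via CCF4 emission at 460 and 530 nm.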

[5] = target: Peroxisome proliferator-activated receptor gamma (Homo sapiens) (UniProt P37231); assay: qHTS assay for small molecule antagonists of peroxisome proliferator-activated receptor gamma signaling (AID 588537; active means well fitted inhibition curve with a large enough effect in the signal ratio, with a control signal flat, not every such curve was filed as active; the % refers to the signal ratio;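 further: reporter cells co-stimulated with 50 nM rosiglitazone agonist during compound treatment; % of control where 0% means no effect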)
Chain of Peroxisome proliferator-activated receptor gamma (Homo sapiens) (P37231 whole entry, looked up): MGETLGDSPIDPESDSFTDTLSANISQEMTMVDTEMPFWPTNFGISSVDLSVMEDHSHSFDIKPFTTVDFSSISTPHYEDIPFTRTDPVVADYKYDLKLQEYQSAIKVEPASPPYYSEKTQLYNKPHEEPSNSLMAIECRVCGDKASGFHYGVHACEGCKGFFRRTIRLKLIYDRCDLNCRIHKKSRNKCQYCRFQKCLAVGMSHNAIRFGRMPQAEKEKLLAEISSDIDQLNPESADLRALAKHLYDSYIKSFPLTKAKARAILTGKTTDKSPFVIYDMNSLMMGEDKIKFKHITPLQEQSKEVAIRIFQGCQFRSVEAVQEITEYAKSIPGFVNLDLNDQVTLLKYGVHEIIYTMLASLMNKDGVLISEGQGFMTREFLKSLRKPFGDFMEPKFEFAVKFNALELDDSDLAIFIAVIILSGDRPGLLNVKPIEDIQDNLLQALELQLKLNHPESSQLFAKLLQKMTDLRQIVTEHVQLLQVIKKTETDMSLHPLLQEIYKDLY
Method in brief: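 HEK293 cells, PPAR-gamma-UAS-bla, 3000/well. Pre-incubation 6-6.5 h, 37 C. Compound titration with rosiglitazone 50 nM final, 16 h. CCF4 dye, 2 h RT, dual-emission fluorescence.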

[6] = target: Vitamin D3 receptor (Homo sapiens) (UniProt P11473); assay: qHTS assay for small molecule antagonists of vitamin D receptor signaling (AID 588541; calls by dose curve;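 further: receptor activated by calcitriol during compound treatment; series mostly up to about 77 µM; on the % scale 0 is the no-effect control and ±100 the full control effect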)
Chain of Vitamin D3 receptor (Homo sapiens) (P11473 whole entry, looked up): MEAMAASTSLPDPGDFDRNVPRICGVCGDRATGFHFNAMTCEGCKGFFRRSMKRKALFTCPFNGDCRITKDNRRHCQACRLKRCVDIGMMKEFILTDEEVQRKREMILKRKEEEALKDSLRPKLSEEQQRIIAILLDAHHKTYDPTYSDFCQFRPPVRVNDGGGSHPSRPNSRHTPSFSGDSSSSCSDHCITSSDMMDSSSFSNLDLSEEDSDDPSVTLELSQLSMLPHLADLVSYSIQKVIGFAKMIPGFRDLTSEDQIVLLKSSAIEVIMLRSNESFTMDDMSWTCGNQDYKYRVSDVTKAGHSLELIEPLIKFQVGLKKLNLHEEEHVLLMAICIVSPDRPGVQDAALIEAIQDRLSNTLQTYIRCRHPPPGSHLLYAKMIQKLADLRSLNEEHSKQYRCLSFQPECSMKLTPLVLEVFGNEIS
Method in brief: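 VDR-UAS-bla HEK293T cells (2000/well, 2% charcoal-stripped FBS) were treated with titrated compounds plus 1-alpha,25-dihydroxyvitamin D3 (50 nM or 3 nM final) for 16 h at 37 C. CCF4 beta-lactamase fluorescence was read; Hill fits gave IC50.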

[7] = target: Retinoic acid receptor RXR-alpha (Homo sapiens) (UniProt P19793); assay: qHTS assay for small molecule agonists of retinoid X receptor alpha signaling (AID 588544; calls by dose curve; further: potency means the concentration at half of the fitted maximal effect;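 on activation: 0% = DMSO basal wells and 100% = reference agonist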)
Chain of Retinoic acid receptor RXR-alpha (Homo sapiens) (P19793 whole entry, looked up): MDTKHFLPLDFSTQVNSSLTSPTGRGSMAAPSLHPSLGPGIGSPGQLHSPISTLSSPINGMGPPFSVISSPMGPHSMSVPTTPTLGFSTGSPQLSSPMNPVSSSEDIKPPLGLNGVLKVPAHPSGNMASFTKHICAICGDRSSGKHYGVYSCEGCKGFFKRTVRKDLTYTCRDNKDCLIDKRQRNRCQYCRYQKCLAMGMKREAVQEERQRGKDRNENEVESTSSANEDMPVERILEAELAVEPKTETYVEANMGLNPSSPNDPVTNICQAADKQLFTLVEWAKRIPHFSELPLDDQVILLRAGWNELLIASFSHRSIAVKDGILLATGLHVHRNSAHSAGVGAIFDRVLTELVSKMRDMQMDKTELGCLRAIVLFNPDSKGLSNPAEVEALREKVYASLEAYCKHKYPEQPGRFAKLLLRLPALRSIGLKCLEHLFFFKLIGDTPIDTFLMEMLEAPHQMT

[8] = target: Thyroid hormone receptor beta (Homo sapiens) (UniProt P10828); assay: qHTS assay for small molecule agonists of thyroid hormone receptor beta signaling (AID 588545; calls by dose curve;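 further: 0% = DMSO only and 100% = 10 nM T3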)
Chain of Thyroid hormone receptor beta (Homo sapiens) (P10828 whole entry, looked up): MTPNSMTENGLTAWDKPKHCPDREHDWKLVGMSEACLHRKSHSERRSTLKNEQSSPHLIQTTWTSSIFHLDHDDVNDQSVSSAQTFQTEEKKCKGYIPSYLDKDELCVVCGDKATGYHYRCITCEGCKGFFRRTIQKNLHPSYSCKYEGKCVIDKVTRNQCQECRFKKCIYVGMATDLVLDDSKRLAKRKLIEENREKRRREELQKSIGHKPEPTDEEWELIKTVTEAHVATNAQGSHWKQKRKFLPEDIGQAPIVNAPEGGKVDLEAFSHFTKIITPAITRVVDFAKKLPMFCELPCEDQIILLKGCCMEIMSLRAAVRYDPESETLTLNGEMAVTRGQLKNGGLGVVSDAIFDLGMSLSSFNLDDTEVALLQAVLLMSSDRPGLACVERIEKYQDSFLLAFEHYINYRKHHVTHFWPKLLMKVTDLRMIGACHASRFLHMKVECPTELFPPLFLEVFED
Method in brief: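 Beta-lactamase reporter activity under TR response element control is measured in HEK 293 cells after 18 hrs compound exposure. Signal is ratiometric CCF4 fluorescence, 460/530 nm.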

[9] = qHTS assay for small molecule antagonists of retinoid X receptor alpha signaling (AID 588546; active means well fitted inhibition curve with a large enough effect in the signal ratio, with a control signal flat, not every such curve was filed as active; the % refers to the signal ratio;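 further: cells stimulated with 9-cis-retinoic acid as agonist; on the % scale 0 is the no-effect control and ±100 the full control effect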); settings: HEK293T RXRa-UAS-bla, beta-lactamase ratio, antagonist mode; measured here: W530 green channel, cytotoxicity proxy
Method in brief: (§1)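 Beta-lactamase reporter inhibition, read as CCF4 fluorescence ratio (ex 405, em 460/530 nm) after 2 h at RT. HEK293T UAS-bla cells, 2500/well, were stimulated with 9-cis-RA at 500 or 100 nM final alongside test compound for 18 h at 37 C.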

[10] = target: Retinoic acid receptor RXR-alpha (Homo sapiens) (UniProt P19793); assay: as above; settings: HEK293T RXRa-UAS-bla, beta-lactamase ratio, antagonist mode
Method in brief: as §1

[11] = target: Thyroid hormone receptor beta (Homo sapiens) (UniProt P10828); assay: qHTS assay for small molecule antagonists of thyroid hormone receptor beta signaling (AID 588547; active means well fitted inhibition curve with a large enough effect in the signal ratio, with a control signal flat, not every such curve was filed as active; the % refers to the signal ratio;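 further: cells stimulated with 0.4 nM T3 agonist during compound exposure; series mostly up to about 77 µM; on the % scale 0 is the no-effect control and ±100 the full control effect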); settings: TR-UAS-bla HEK293, beta-lactamase ratio, antagonist mode, 18 h
Method in brief: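 TR-UAS-bla GripTite HEK293 cells in 2% charcoal/dextran FBS medium were preincubated 4 h at 37 C, given compound (0.59 nM to 92 uM) plus 0.4 nM T3 (final) for 18 h, then CCF4 for 2 h at RT; Hill fit gave IC50.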

[12] = qHTS assay for environmental chemicals that activate the Aryl hydrocarbon Receptor (AhR) signaling pathway (AID 651777); settings: 1A2-DRE human hepatoma cells, luciferase, 24 h; activation: stronger effect = higher value; further: % of control where 0% means no effect; nearly all actives have a fitted effect of over 15% in size
Method in brief: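 Reporter gene assay: hepatoma cells with DRE/CYP1A2-luciferase, 24 hr compound incubation at 37 C, 5% CO2, luminescence after One-Glo (30 min, RT).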

[13] = target: Peroxisome proliferator-activated receptor alpha (Homo sapiens) (UniProt Q07869); assay: qHTS assay for small molecule agonists of the peroxisome proliferator-activated receptor alpha (PPARalpha) signaling pathway (AID 651778); settings: PathHunter PPARalpha complementation, chemiluminescence, 6 h; max response: stronger effect = higher value; further: % of control where 0% means no effect
Chain of Peroxisome proliferator-activated receptor alpha (Homo sapiens) (Q07869 whole entry, looked up): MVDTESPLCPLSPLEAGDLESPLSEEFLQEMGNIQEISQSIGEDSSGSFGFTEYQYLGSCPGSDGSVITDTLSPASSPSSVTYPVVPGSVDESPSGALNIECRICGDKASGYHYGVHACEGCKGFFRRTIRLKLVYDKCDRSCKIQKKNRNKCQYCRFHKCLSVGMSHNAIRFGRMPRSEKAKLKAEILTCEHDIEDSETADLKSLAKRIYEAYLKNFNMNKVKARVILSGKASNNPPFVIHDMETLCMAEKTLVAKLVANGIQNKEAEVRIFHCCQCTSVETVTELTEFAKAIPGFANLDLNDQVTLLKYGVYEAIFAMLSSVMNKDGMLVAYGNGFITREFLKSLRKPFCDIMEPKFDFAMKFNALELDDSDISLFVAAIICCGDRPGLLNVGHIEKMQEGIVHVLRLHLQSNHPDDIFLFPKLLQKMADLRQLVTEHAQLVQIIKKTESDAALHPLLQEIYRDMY
Method in brief: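 Cells plated at 2,000/well and held overnight at 37 C, 5% CO2, then compound added by pin tool for 6 hr; after PathHunter detection reagent and 60 min at room temperature, chemiluminescence from enzyme complementation was read.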

[14] = qHTS assay for small molecule agonists of the antioxidant response element (ARE) signaling pathway measured by Nrf2-dependant transcriptional activity (AID 720636; active means well fitted curve in the direction sought with a large enough effect in the repeat runs; an effect the other way counts as inactive or inconclusive;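 further: HepG2 cells with an ARE-driven luciferase reporter; % of control where 0% means no effect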)
Method in brief: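 Nrf2-dependent transcription is measured in ARE-luc HepG2 cells: compound is applied for 16 hr at 37 C after a 6 hr attachment period, and luciferase activity is quantified by luminescence using ONE-Glo.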

[15] = qHTS assay for cell viability of HEK293 cells (AID 743288); settings: ATP luminescence (CellTiter-Glo), 18 h; max response: stronger effect = lower value; further: nearly all actives have a fitted effect of over 50% in size; further: potency means the concentration at half of the fitted maximal effect; on max response: on the % scale 0 is the no-effect control and ±100 the full control effect
Method in brief: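 Viable-cell counts were inferred from luciferase-based ATP content in HEK293 cells seeded at 2,000/well, pre-incubated ≥5 h, then dosed with DMSO-solubilised compounds for 18 h at 37 C.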

[16] = qHTS assay for cell viability of the p53RE-bla HCT-116 cell line (AID 743292); further: nearly all actives have a fitted effect of over 55% in size; further: potency means the concentration at half of the fitted maximal effect
Method in brief: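 ATP-based luminescence, 16 h compound exposure at 37 C, p53RE-bla HCT-116 cells at 4,000/well.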

[17] = target: Nuclear receptor subfamily 1 group I member 2 (Rattus norvegicus) (UniProt Q9R1A7); assay: qHTS assay for small molecule activators of the rat pregnane X receptor (rPXR) signaling pathway (AID 651751; call rule not given here; further: 0% is about no effect); settings: rPXR reporter cells, luciferase (One-Glo), 24 h
Chain of Nuclear receptor subfamily 1 group I member 2 (Rattus norvegicus) (Q9R1A7 whole entry, looked up): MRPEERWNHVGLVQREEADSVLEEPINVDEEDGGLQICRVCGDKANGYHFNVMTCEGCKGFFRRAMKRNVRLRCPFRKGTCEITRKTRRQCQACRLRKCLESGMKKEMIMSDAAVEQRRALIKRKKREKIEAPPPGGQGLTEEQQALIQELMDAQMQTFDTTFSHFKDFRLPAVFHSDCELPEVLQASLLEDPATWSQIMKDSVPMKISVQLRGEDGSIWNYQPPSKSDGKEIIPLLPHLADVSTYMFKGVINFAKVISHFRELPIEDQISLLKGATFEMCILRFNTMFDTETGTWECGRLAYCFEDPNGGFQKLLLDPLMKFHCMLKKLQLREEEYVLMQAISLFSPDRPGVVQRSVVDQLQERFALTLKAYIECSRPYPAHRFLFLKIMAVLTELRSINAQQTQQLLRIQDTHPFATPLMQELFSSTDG

[18] = target: Peroxisome proliferator-activated receptor gamma (Homo sapiens) (UniProt P37231); assay: qHTS assay for small molecule agonists of peroxisome proliferator-activated receptor gamma signaling (AID 588536; active means well fitted curve in the direction sought with a large enough effect in the signal ratio, with a control signal flat, not every such curve was filed as active; the % refers to the signal ratio;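 further: 0% = DMSO basal wells and 100% = rosiglitazone at 2 µM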)
Method in brief: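 Using GeneBLAzer HEK293 cells, response was quantified by CCF4 fluorescence and normalized between basal DMSO (0%) and rosiglitazone 2 uM (100%); curves yielded half-maximal stimulation concentration and efficacy.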

[19] = qHTS assay for small molecule activators of the p53 signaling pathway (AID 651743; active means well fitted activation curve with a large enough effect in the signal ratio, not every such curve was filed as active; the % refers to the signal ratio; further: series mostly up to about 92 µM; % of control where 0% means no effect); settings: HCT-116 p53RE-bla, beta-lactamase FRET ratio, 16 h; activation: stronger effect = higher value
Method in brief: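 Here HCT-116 cells with an integrated p53-responsive beta-lactamase gene were incubated with compounds (16 hours, 37 C) after a 5-hour plating period; beta-lactamase activity was detected as fluorescence intensity via B/G FRET substrate.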

[20] = qHTS assay for small molecule agonists of the antioxidant response element (ARE) signaling pathway measured by Nrf2-dependant transcriptional activity - cell viability counter screen (AID 720653; active means well fitted curve in the direction sought with a large enough effect in the repeat runs; an effect the other way counts as inactive or inconclusive; further: potency means the concentration at half of the fitted maximal effect); settings: ARE-bla HepG2 viability, CellTiter-Glo ATP luminescence, 16 h; max response: stronger effect = lower value
Method in brief: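 ARE-bla HepG2 cells (2,000/well) rested 5 hrs at 37C/5% CO2, then exposed to compounds in DMSO for 16 hrs. Viability was read in the same wells as intracellular ATP by luminescence, 30 min at room temperature after reagent addition.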

CCOS(=O)(=O)OCC
inactive: Potency [1] | Potency [2] | outcome [3] | Potency [5] | Potency [6] | Potency [7] | Potency [8] | max response [10] 4.62% | activity change % (negative = inhibition) [11] 3.34% | activation [12] -0.0167% | max response [13] -1.06% | Potency [14] | max response [15] 1.11% | Potency [16] | max response [17] 3.38%
-7.24%: max response [9]
-21.4%: max response [4]

C=CC(=O)OCCCCCC(C)C
-15.4%: max response [9]
inactive: Potency [1] | outcome [3] | Potency [18] | Potency [6] | Potency [8] | max response [10] -5.23% | activation [19] -4.19% | activation [12] -0.0847% | max response [13] -1.09% | Potency [14] | max response [20] 8.44% | max response [15] 4.71% | Potency [16] | max response [17] 0.944%
38.5%: max response [4]
active: Potency [7] 31.6 µM

CSC(=O)c1c(C(F)F)nc(C(F)(F)F)c(C(=O)SC)c1CC(C)C
97.5%: max response [4]
-14.1%: max response [9]
inactive: Potency [1] | Potency [2] | outcome [3] | Potency [18] | Potency [5] | Potency [6] | Potency [8] | max response [10] -15.4% | activity change % (negative = inhibition) [11] -31.5% | max response [13] 6.5% | Potency [14] | max response [20] -2.65% | max response [15] -16.9% | Potency [16]

COc1cnc(OC)n2nc(NS(=O)(=O)c3c(OCC(F)F)cccc3C(F)(F)F)nc12
inactive: Potency [1] | Potency [2] | outcome [3] | Potency [18] | Potency [5] | Potency [8] | activity change % (negative = inhibition) [11] 9.04% | activation [12] 0.743% | max response [13] -1.19% | Potency [14] | max response [20] -2.64% | max response [15] -8.21% | max response [17] -1.36%
8.71%: max response [9]

CC(C)(C)N(NC(=O)c1ccc(Cl)cc1)C(=O)c1ccccc1
-27.8%: max response [4]
inactive: Potency [1] | outcome [3] | Potency [18] | Potency [5] | Potency [6] | Potency [7] | Potency [8] | max response [10] 4.87% | activation [12] 1.26% | max response [13] -3.24% | Potency [14] | max response [15] -8.37% | Potency [16]
-5.95%: max response [9]

CCOP(=O)(OCC)SCCSCC
-5.85%: max response [9]
inactive: Potency [1] | Potency [2] | Potency [18] | Potency [5] | Potency [6] | Potency [8] | max response [10] 3.44% | activity change % (negative = inhibition) [11] -4.38% | activation [19] 1.72% | activation [12] 1.43% | max response [13] -1.58% | max response [20] 12.9% | max response [15] -2.44% | Potency [16] | max response [17] 3.51%
active: Potency [7] 44.7 µM

OC(Cn1cncn1)(c1ccc(F)cc1)c1ccccc1F (stereo not given)
-19.4%: max response [9]
inactive: Potency [1] | Potency [2] | outcome [3] | Potency [5] | Potency [6] | Potency [7] | Potency [8] | activity change % (negative = inhibition) [11] 10.3% | activation [19] 0.874% | activation [12] -1.4% | max response [13] -2.15% | Potency [14] | max response [20] -4.37% | max response [15] -3.84% | Potency [16]

CC1(C)Cc2cccc(O)c2O1
-5.33%: max response [9]
inactive: Potency [1] | Potency [2] | Potency [18] | Potency [5] | Potency [6] | Potency [7] | Potency [8] | max response [10] -3.15% | activity change % (negative = inhibition) [11] -2.82% | activation [12] 0.293% | max response [13] -0.718% | Potency [14] | max response [20] 7.61% | max response [15] 4.44% | Potency [16] | max response [17] 1.61%

O=C(O)c1nc(Cl)ccc1Cl
inactive: Potency [1] | Potency [2] | Potency [7] | Potency [8] | max response [10] -18.6% and -6.7% | activity change % (negative = inhibition) [11] -7.12% | activation [19] 3.37% | activation [12] 0.739% and -2.14% | max response [13] -1.62% and -4.61% | Potency [14] | max response [20] -0.246% and 14% | max response [15] -0.844% and 6.6% | Potency [16] | max response [17] 3.48% and 10.3%
-5.13% and -14.7%: max response [9]

CC1(C)CN=C(NN=C(/C=C/c2ccc(C(F)(F)F)cc2)/C=C/c2ccc(C(F)(F)F)cc2)NC1
-117%: max response [4]
active: Potency [1] 14.1 µM [inhibitor] | Potency [20] 25.1 µM | Potency [15] 44.7 µM | Potency [16] 50.1 µM
inactive: activation [12] -13.3% | max response [13] -2.05% | Potency [14]

CCOc1ccc(C(C)(C)COCc2cccc(Oc3ccccc3)c2)cc1
-7.02%: max response [9]
-0.606%: max response [4]
inactive: Potency [1] | outcome [3] | Potency [18] | Potency [5] | Potency [6] | Potency [8] | activity change % (negative = inhibition) [11] 2.33% | activation [19] -0.0413% | activation [12] 1.55% | max response [13] -1.64% | Potency [14] | max response [20] -4.24% | max response [15] -6.28% | Potency [16]

CC(C)(C)C(=O)[C@H](Oc1ccc(Cl)cc1)n1cncn1
inactive: Potency [1] | Potency [2] | outcome [3] | Potency [5] | Potency [6] | Potency [7] | Potency [8] | max response [10] -22% | activity change % (negative = inhibition) [11] -10.2% | activation [19] -5.19% | activation [12] 3.75% | max response [13] -2.36% | Potency [14] | max response [20] -6.65% | max response [15] -16.1% | Potency [16]
20.1%: max response [9]
